Assay results as given in PubChem BioAssay (NCI).
The panel holds about 79,000 compounds, 15% with a hit somewhere; the sample as a whole holds those more often. A number with no mark means an inactive call. Active and inactive are the calls of the source. Rule as the data show it: active = growth inhibition above about 70%; inactive = the rest.

Assay: NCI Yeast Anticancer Drug Screen. Data for the wt1 strain (AID 149);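 also: 0% = growth of vehicle-treated wt1 cultures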
Conditions: S. cerevisiae wt1 strain (SPY 50644) growth inhibition, stronger effect = higher value
Description: Growth inhibition of yeast strains with defined genetic alterations is measured as a screen for potential anti-cancer activity. Selected strains with alterations in DNA damage repair or cell cycle control were exposed to compounds and growth inhibition was measured relative to vehicle treated controls. The strain used in this assay is wt1

Row | SMILES | growth inhibition (at 1.2 µM) [%] | growth inhibition (at 3.7 µM) [%] | growth inhibition (at 11.0 µM) | growth inhibition (at 33.0 µM) | growth inhibition (at 100.0 µM)
1 | COC(=O)CC1(O)C(/C=C/c2ccccc2)C(C(=O)OC)C(=O)C(C(=O)OC)C1C(=O)OC (stereo not given) | 1 | 1 | 1% | -1% | -1%
2 | CN(C)N=Nc1ccccc1C(=O)NC#N | -8 | -2 | 97% (active) | 98% (active) | 99% (active)
3 | CCc1c(Cl)c(C)cc(O)c1Cl | -31 | -18 | -33% | -33% | 72% (active)
4 | Cc1ccc(CC2(OCCN(C)C)CCC(C(C)(C)C)CC2)cc1 (stereo not given) | 9 | 12 | -5% | 9% | 99% (active)
5 | CC(C)=NOC(=O)Nc1ccc(Cl)cc1 | -24 | -27 | -21% | -18% | 14%
6 | CCCCCCCCCCCCNC(C)=O | -6 | -6 | -8% | -7% | 9%
7 | COC(=O)C1=C(C(=O)OC)C(C(=O)OC)C(C(=O)OC)C(C(=O)OC)(C(=O)OC)C(C(=O)OC)=C1C(=O)OC (stereo not given) | -11 | -13 | -25% | 1% | 39%
8 | O=[N+]([O-])c1cccc2nc3ccccc3c(NCCCn3ccnc3[N+](=O)[O-])c12 | -6 | 24 | 37% | 64% | 86% (active)
